# Assay results from PubChem BioAssay AID2283336 (EPA ToxCast).
# Inconclusive results are not listed. Activity calls are given as the source filed them. The calls were made as follows: active = hit-call score of the fitted dose curve at least 0.9, where 1 is the maximum; inconclusive = response in the unintended direction; inactive = score below 0.9.
# Biological target: Kcnn1 (gene 54261) (UniProt P70606)
# Assay: NVS_IC_rKCaCh: NovaScreen (NVS) Ion Channel Assay for Potassium Channel, Ca2+ Act., VI (KCaCh)
# How it was run: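 Filter-based scintillation counting of radioligand bound to rat forebrain membrane preparations, measured 1 h after compound addition. Primary screen used 25 uM in duplicate, with concentration-response follow-up; signal decrease relative to DMSO marks activity.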
# Chain of Kcnn1 (gene 54261) (P70606 whole entry, looked up): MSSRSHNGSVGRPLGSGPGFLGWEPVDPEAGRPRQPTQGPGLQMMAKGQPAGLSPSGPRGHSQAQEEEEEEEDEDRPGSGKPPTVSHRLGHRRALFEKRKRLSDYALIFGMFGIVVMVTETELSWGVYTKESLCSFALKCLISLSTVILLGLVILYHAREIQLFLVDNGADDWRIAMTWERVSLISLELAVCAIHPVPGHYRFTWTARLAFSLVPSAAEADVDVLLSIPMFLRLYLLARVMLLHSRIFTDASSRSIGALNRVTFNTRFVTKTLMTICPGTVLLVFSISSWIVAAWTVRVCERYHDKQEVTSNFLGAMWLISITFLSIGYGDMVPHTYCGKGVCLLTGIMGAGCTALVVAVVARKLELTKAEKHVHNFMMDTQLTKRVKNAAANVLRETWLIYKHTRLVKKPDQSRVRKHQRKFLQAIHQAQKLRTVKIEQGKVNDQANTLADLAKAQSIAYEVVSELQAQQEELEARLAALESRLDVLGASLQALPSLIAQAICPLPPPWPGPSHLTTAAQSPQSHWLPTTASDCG
smiles,measurement,value
CN(C)c1ccc(C(=C2C=CC(=[N+](C)C)C=C2)c2ccc(N(C)C)cc2)cc1,AC50,16.5 µM (active)
